Screens: PubChem, National Center for Advancing Translational Sciences (NCATS)
In the library only some 5.6% were active in any assay of this set; here they are far more common.
PKM2 act = qHTS Assay for Activators of Human Muscle isoform 2 Pyruvate Kinase | Pyruvate kinase PKM (Homo sapiens), P14618 | purified PKM2, Kinase-Glo ATP luminescence, activation; response scale: 0% is enzyme alone, no compound | Potency, µM (highest dose often 57.5 µM), hits mostly activators | 260,000 compounds, 0.34% hits | AID 1631, 2009; further: nearly all actives have a fitted effect of over 55% in size
Target sequence (P14618 whole entry, looked up, canonical isoform): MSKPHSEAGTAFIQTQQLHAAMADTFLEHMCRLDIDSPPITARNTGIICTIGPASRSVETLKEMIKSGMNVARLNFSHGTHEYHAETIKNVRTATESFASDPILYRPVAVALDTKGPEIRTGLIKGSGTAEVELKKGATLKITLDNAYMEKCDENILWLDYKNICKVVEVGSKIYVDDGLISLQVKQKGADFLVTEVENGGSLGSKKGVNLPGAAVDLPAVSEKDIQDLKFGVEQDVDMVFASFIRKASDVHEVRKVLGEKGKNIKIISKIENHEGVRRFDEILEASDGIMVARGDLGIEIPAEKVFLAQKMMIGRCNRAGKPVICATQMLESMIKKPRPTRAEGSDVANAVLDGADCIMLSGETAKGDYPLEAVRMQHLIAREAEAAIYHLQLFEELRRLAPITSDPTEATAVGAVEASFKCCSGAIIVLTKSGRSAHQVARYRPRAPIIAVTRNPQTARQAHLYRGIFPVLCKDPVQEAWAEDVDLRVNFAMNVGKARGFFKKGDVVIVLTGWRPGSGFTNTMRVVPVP
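Purified hPK-M2 (>95%) run at intermediate activity with 0.1 mM ADP and 0.5 mM PEP in 50 mM imidazole pH 7.2, KCl, MgCl2; 1 h room temperature. ATP formed read by Kinase-Glo luminescence; normalized to uninhibited and no-enzyme controls.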
Gal4-VP16 FLuc = VP16 counterscreen qHTS for inhibitors of ROR gamma transcriptional activity; Drosophila S2 Gal4-VP16 UAS-luciferase, luminescence, 20 h; Potency, µM (titrated, usually from 53.6 µM), actives largely listed as inhibitors; 310,000 compounds, 3.5% hits;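 further: Gal4-VP16 expression switched on by copper sulfate through the metallothionein promoter; nearly all actives have a fitted effect of over 50% in size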
Six1-Eya2 inh = qHTS Assay for Inhibitors of the Six1/Eya2 Interaction; 360,000 compounds, 0.56% hits; Homeobox protein SIX1 (Homo sapiens) + Protein phosphatase EYA2 (Homo sapiens), …; activity change, % (no concentration beside the values); AlphaScreen GST-Six1/His-Eya2 binding, biochemical; stronger effect = lower value; in the data active means activity change below about -65%; inconclusive means mostly about -30% to -63%
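GST-Six1 + His-Eya2 (5X stock: 250/500 nM); Tris pH 8.0, 300 mM NaCl, 0.05% BSA, 0.02% Tween 20; GSH donor/Ni acceptor beads; 1 h 37 °C dark; AlphaScreen readout.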
RORgamma inh = qHTS for inhibitors of ROR gamma transcriptional activity | Nuclear receptor ROR-gamma (Mus musculus), P51450 | Drosophila S2 Gal4-RORgamma UAS-luciferase reporter, 20 h | Potency, µM (titrated, usually from 53.6 µM), most hits filed as inhibitors | 310,000 compounds, 5.4% hits; further: nearly all actives have a fitted effect of over 60% in size
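ROR gamma transcriptional activity was tracked as Gal4-UAS luciferase output in stably transfected Drosophila Schneider cells, with compound added 1 hr before 700 uM copper sulfate induction and a 20 hr ambient-temperature incubation.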
CtBP-E1A blk = qHTS Assay for Inhibitors of the CtBP/E1A Interaction; CtBP / adenovirus E1A interaction (AlphaScreen); AlphaScreen GST-E1A/His-CtBP binding, 1536-well; stronger effect = lower value; activity change, % (test concentration not listed); 340,000 compounds, 0.49% hits; AID 651724, 2012; in the data active means activity change below about -65%; inconclusive means mostly about -30% to -63%
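In 5 uL wells, 23 nL compound meets equimolar GST-E1A and His-CtBP (5X stock 125 nM each) for 2 h, 37 °C. Beads (5X, 50 ug/mL) then 1 h, 37 °C, dark.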
Of the large screens only hits and unclear results are named; the others gave an inactive call. Unless noted, the call rests on the fitted dose curve; in most records, active means well fitted curve in the direction sought with a large enough effect; inconclusive means small, poorly fitted or top-dose-only effect, or another doubt; inactive means no such curve, though single readings can be large; an effect the other way counts as inactive or inconclusive.

O=C(CNc1ccc2ccccc2c1)N/N=C/c1ccc(OC(=O)/C=C/c2ccco2)cc1	Six1-Eya2 inh inconclusive, CtBP-E1A blk -67
CCOC(=O)c1cnc(SC)nc1Nc1cccc2ccccc12	RORgamma inh inconclusive
O=C(NCc1cccnc1)c1ccc(Cl)c(S(=O)(=O)Nc2ccccc2C(=O)NCc2cccnc2)c1	none
CCOC(=O)c1cnc(-n2nc(C)cc2C)nc1NCc1ccc2c(c1)OCO2	Gal4-VP16 FLuc 3.2µM, RORgamma inh 3.5µM
Cc1ccc(Nc2nc(-c3ccc(F)cc3)cs2)nc1	Gal4-VP16 FLuc inconclusive (no result: CtBP-E1A blk)
Cn1nnc(NC(=S)NC(=O)c2cccc3c(Br)cccc23)n1	Gal4-VP16 FLuc 2.82µM, RORgamma inh 0.891µM (no result: PKM2 act)
C[C@@H]1CN([C@H](C)CO)C(=O)CCCn2nncc2CO[C@@H]1CN(C)C(=O)Nc1ccc2c(c1)OCO2	none (no result: PKM2 act, Gal4-VP16 FLuc, RORgamma inh)
CCOC(=O)N1CCC(N(CCN(C)C)C(=S)Nc2ccc(Oc3ccccc3)cc2)CC1	RORgamma inh 11µM
O=CN/N=C/c1c(O)ccc2ccccc12	Gal4-VP16 FLuc 2.8µM, Six1-Eya2 inh -91, RORgamma inh 0.79µM (no result: CtBP-E1A blk)
Cc1ccc(-n2cc(CN(C)Cc3nccn3C)c(-c3ccc(F)cc3)n2)cc1	Gal4-VP16 FLuc inconclusive, RORgamma inh 7.94µM
COc1ccccc1N/C(N)=N/c1nc(CSc2ccc(C)cc2)cc(=O)[nH]1	Gal4-VP16 FLuc 7.94µM
Brc1ccc(/C=N/Nc2ccccn2)cc1	RORgamma inh inconclusive
NNC(=O)c1cc(C2CC2)nc2ccc(Br)cc12	none (no result: PKM2 act)
CC[C@H](C)[C@H](NC(=O)[C@H](C)NC(=O)[C@H](Cc1cnc[nH]1)NC(=O)[C@@H]1CCCN1C(=O)CNC(=O)[C@H](CC(C)C)NC(=O)[C@H](CC(C)C)NC(=O)[C@H](Cc1ccc(O)cc1)NC(=O)CNC(=O)[C@H](C)NC(=O)[C@H](CO)NC(=O)[C@H](CC(N)=O)NC(=O)[C@H](CC(C)C)NC(=O)[C@@H](NC(=O)[C@H](Cc1c[nH]c2ccccc12)NC(=O)CN)[C@@H](C)O)C(=O)O	none (no result: PKM2 act, Six1-Eya2 inh, CtBP-E1A blk)
C[C@@H]1CN([C@@H](C)CO)S(=O)(=O)c2ccc(Br)cc2O[C@@H]1CN(C)C(=O)c1ccccn1	none (no result: PKM2 act, Gal4-VP16 FLuc, RORgamma inh)
Cc1cc(C(=O)NNC(=S)Nc2cccc(C(F)(F)F)c2)nn1C	Gal4-VP16 FLuc 11µM, RORgamma inh 16µM, CtBP-E1A blk inconclusive
O=C(N/C(=C/c1ccc(Cl)cc1)c1nc2ccccc2[nH]1)c1ccco1	none
Cc1cc2ccccc2n1CCNC(=O)c1cccs1	Gal4-VP16 FLuc 14µM, Six1-Eya2 inh inconclusive, RORgamma inh 13µM
CCC1S/C(=N/N=C/c2ccco2)N(Cc2ccccc2C)C1=O (stereo unspecified)	none
CCOC(=O)c1c(NC(=S)Nc2cccc(C)c2)sc2c1CC(C)(C)SC2	Gal4-VP16 FLuc 2µM, RORgamma inh 2µM
COc1ccc(C2=C(c3ccccc3)OC(OC)c3cc(F)ccc32)cn1 (stereo unspecified)	none (no result: PKM2 act, Gal4-VP16 FLuc, RORgamma inh)
C=CCOC(=O)C1=C(C)NC(SCC(=O)Nc2nccs2)=C(C#N)C1c1ccc(Cl)cc1 (stereo unspecified)	Gal4-VP16 FLuc inconclusive, RORgamma inh 11.2µM
Cc1[nH]n(-c2ccccc2)c(=O)c1C=Nc1cccc2cccnc12	Gal4-VP16 FLuc 0.63µM, Six1-Eya2 inh inconclusive, RORgamma inh 0.63µM
Oc1c(Cl)cc(Cl)cc1CNc1ccccn1	Six1-Eya2 inh -72, RORgamma inh inconclusive, CtBP-E1A blk inconclusive
Cc1nc(NNC(=O)c2ccc([N+](=O)[O-])cc2)cc(-c2ccccc2)n1	Gal4-VP16 FLuc 7.9µM, RORgamma inh 2.2µM
CN(C)S(=O)(=O)N1CCN(CC(=O)Nc2ccc(F)cc2)CC1	RORgamma inh inconclusive (no result: CtBP-E1A blk)
CC1CCCCC1NC(=S)Nc1ccc(SC(F)F)cc1 (stereo unspecified)	Gal4-VP16 FLuc 11µM, RORgamma inh 6.3µM
COc1cc(OC)cc(C(=O)N/N=C/c2ccc(OC)c(COc3ccc(F)cc3)c2)c1	Gal4-VP16 FLuc inconclusive, RORgamma inh 4µM
CCCOc1ccc2cc(-c3ccccn3)c(=O)oc2c1	Gal4-VP16 FLuc 5µM, RORgamma inh 7.1µM
CC(C)C(=O)Nc1ccc(-c2nc3ccccc3c(=O)o2)cc1	Gal4-VP16 FLuc inconclusive, Six1-Eya2 inh -76, RORgamma inh 11µM, CtBP-E1A blk inconclusive
COc1ccccc1/C=C1\CCCC2=C1Nc1nnnn1C2c1ccccc1OC (stereo unspecified)	Gal4-VP16 FLuc 14.1µM, RORgamma inh inconclusive
COc1ccccc1-c1cn[nH]c1-c1ccc(OCc2ccccc2F)cc1O	Gal4-VP16 FLuc inconclusive, RORgamma inh 8.9µM
O=C1NCCCC1C(=O)N/N=C/c1ccccc1O (stereo unspecified)	Six1-Eya2 inh inconclusive, CtBP-E1A blk -71
CCn1nnc2cc(C(=O)Nc3cccc(S(=O)(=O)N(C)C)c3)ccc21	none (no result: PKM2 act, Gal4-VP16 FLuc, RORgamma inh)
COc1ccc(-c2coc3cc4oc(=O)c(CC(=O)O)c(C)c4cc23)cc1	none (no result: PKM2 act)
Cc1ccccc1-c1nnc(-c2ccc(Br)cc2)o1	Gal4-VP16 FLuc 2.82µM
Cc1ccn2c(-c3n[nH]c(=S)n3Cc3ccccc3)c(C)nc2c1	none
CC1=CC(=O)C=C(C)C1=NOS(=O)(=O)c1ccccc1	Gal4-VP16 FLuc 18µM, RORgamma inh 18µM
Nc1nc(SCC(=O)Nc2ncc(Cl)cc2Cl)n[nH]1	none (no result: PKM2 act, Gal4-VP16 FLuc, RORgamma inh)
Cc1nn(-c2ccccc2)c2sc(C(=O)NC3CCCCC3)cc12	PKM2 act inconclusive
O=C(O)CCCC(=O)N1N=C(c2ccccc2)CC1c1cccs1 (stereo unspecified)	none
CC(/C=C/c1ccccc1)=N\Nc1nc(C)cc(C)n1	Gal4-VP16 FLuc 5.01µM, RORgamma inh 0.447µM
CCc1ccc(C(=O)Nc2cc(S(=O)(=O)N3CCOCC3)ccc2N2CCOCC2)cc1	none (no result: PKM2 act, Gal4-VP16 FLuc, RORgamma inh)
CC(Sc1nnnn1C)C(=O)Nc1cc(S(=O)(=O)N2CCCCC2)ccc1Cl (stereo unspecified)	none (no result: PKM2 act, Gal4-VP16 FLuc, RORgamma inh)
CC(C)CCC1(CCO)C(=O)N=C(N)NC1=O (stereo unspecified)	none (no result: PKM2 act, Gal4-VP16 FLuc, RORgamma inh)
S=C(NC12CC3CC(CC(C3)C1)C2)N1CCCC1	Gal4-VP16 FLuc inconclusive, RORgamma inh 14µM
CN(C)c1ccc(N=Nc2ccccc2C(=O)OCC(=O)NC2CCCC2)cc1	Six1-Eya2 inh -71, RORgamma inh inconclusive, CtBP-E1A blk -66
CCOC(=O)[C@]12CCCC=C1N(Cc1ccco1)C(=O)[C@H](CC(=O)NCc1cccc3ccccc13)C2	none (no result: PKM2 act, Gal4-VP16 FLuc, RORgamma inh)
CCOc1ccccc1Nc1nc2ccccc2n1C(C)C	RORgamma inh 10µM
S=C(Nc1cccc(Cl)c1)N1CCN(c2ccccn2)CC1	Gal4-VP16 FLuc 13µM, RORgamma inh 11µM
